The text below walks through data of article PMC8384837, “Expanding the binding specificity for RNA recognition by a PUF domain”.

In the first experiment the target is PUM1 PUF domain R5-PRG (Homo sapiens, UniProt Q14671 828-1176, C1007P;Q1011G). The experiment in a line: yeast three-hybrid, YBZ-1, SC-Leu-His + 0.5 mM 3-AT, 4 days. The following applies: tags: N-Gal4 AD-HA kept; label: inside an RPR1-promoter hybrid RNA with tandem MS2 sites; ssRNA. The essentials:
(§1)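 Pumilio-1 PUF domain libraries, randomized (NNK) at the three base-contacting residues of each repeat, were co-expressed with matching RNA elements from a centromeric plasmid in strain YBZ-1 (LexA–MS2 coat fusion, HIS3 reporter). Transformants were plated on SC-Leu (input) and SC-Leu-His + 0.5 mM 3-AT (selection) for four days, and repeat regions were PCR-amplified and Illumina-sequenced. The interaction score is the log2 change in variant frequency from input to selection, with pseudocount 1 where absent.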
“GGCUAGAACUAGUGGAUCCCCCGGCGCCCGGCGGCUCGAGCCCGGGUAAGUGUGAAUAGUCUGCAUGCCGCCGGGCGCCAUGCCUGCAGGUCGACUCUAGAAAACAUG”: the binding signal is 2.67 log2 enrichment (interaction score).

“GGCUAGAACUAGUGGAUCCCCCGGCGCCCGGCGGCUCGAGCCCGGGUAAGUGUCAAUAGUCUGCAUGCCGCCGGGCGCCAUGCCUGCAGGUCGACUCUAGAAAACAUG”: the binding signal was 1.67 log2 enrichment (interaction score).

On to “GGCUAGAACUAGUGGAUCCCCCGGCGCCCGGCGGCUCGAGCCCGGGUAAGUGUUAAUAGUCUGCAUGCCGCCGGGCGCCAUGCCUGCAGGUCGACUCUAGAAAACAUG”, for which the binding signal was 3.9 log2 enrichment (interaction score). For the sequence “GGCUAGAACUAGUGGAUCCCCCGGCGCCCGGCGGCUCGAGCCCGGGUAAGUGUAAAUAGUCUGCAUGCCGCCGGGCGCCAUGCCUGCAGGUCGACUCUAGAAAACAUG”, the binding signal was 3.3 log2 enrichment (interaction score).

The target in a further experiment is PUM1 PUF domain R5-RRV (Homo sapiens, UniProt Q14671 828-1176, C1007R;Q1011V). Described as above. The following applies: tags: N-Gal4 AD-HA kept; label: inside an RPR1-promoter hybrid RNA with tandem MS2 sites; ssRNA. The essentials: as §1
In the case of “GGCUAGAACUAGUGGAUCCCCCGGCGCCCGGCGGCUCGAGCCCGGGUAAGUGUGAAUAGUCUGCAUGCCGCCGGGCGCCAUGCCUGCAGGUCGACUCUAGAAAACAUG”, the binding signal is 1.41 log2 enrichment (interaction score).

For the sequence “GGCUAGAACUAGUGGAUCCCCCGGCGCCCGGCGGCUCGAGCCCGGGUAAGUGUCAAUAGUCUGCAUGCCGCCGGGCGCCAUGCCUGCAGGUCGACUCUAGAAAACAUG”, the binding signal is 4.84 log2 enrichment (interaction score). Still for that read-out and setting: for “GGCUAGAACUAGUGGAUCCCCCGGCGCCCGGCGGCUCGAGCCCGGGUAAGUGUUAAUAGUCUGCAUGCCGCCGGGCGCCAUGCCUGCAGGUCGACUCUAGAAAACAUG” the value was 4.92 log2 enrichment (interaction score); for “GGCUAGAACUAGUGGAUCCCCCGGCGCCCGGCGGCUCGAGCCCGGGUAAGUGUAAAUAGUCUGCAUGCCGCCGGGCGCCAUGCCUGCAGGUCGACUCUAGAAAACAUG”, 2.01 log2 enrichment (interaction score).

Another experiment addresses PUM1 PUF domain R1-KRS (Homo sapiens, UniProt Q14671 828-1176, S863K;Q867S). Described as above. The settings on record: tags: N-Gal4 AD-HA kept; label: inside an RPR1-promoter hybrid RNA with tandem MS2 sites; ssRNA. The essentials:
as §1
“GGCUAGAACUAGUGGAUCCCCCGGCGCCCGGCGGCUCGAGCCCGGGUAAGUGUAAAUUGUCUGCAUGCCGCCGGGCGCCAUGCCUGCAGGUCGACUCUAGAAAACAUG”: the binding signal was 4.93 log2 enrichment (interaction score). Still for that read-out and setting: next, “GGCUAGAACUAGUGGAUCCCCCGGCGCCCGGCGGCUCGAGCCCGGGUAAGUGUAAAUGGUCUGCAUGCCGCCGGGCGCCAUGCCUGCAGGUCGACUCUAGAAAACAUG”: 2.96 log2 enrichment (interaction score). Consider “GGCUAGAACUAGUGGAUCCCCCGGCGCCCGGCGGCUCGAGCCCGGGUAAGUGUAAAUCGUCUGCAUGCCGCCGGGCGCCAUGCCUGCAGGUCGACUCUAGAAAACAUG”, for which the binding signal was 5.16 log2 enrichment (interaction score).
